Hits are enriched below; roughly 2.2% of the tested compounds scored in any of these assays.
PvdQ inh: blocks Pseudomonas aeruginosa PvdQ acylase activity. purified PvdQ acylase, fluorescence plate reader. inhibition, % at 10 µM. 340,000 tested, 0.063% active; in the data active = inhibition above about 30%, passing the limit was not always enough; inconclusive = no clear call, values can overlap the other calls
PHOSPHO1 inh: inhibitors of human PHOSPHO1 phosphatase | AID 1565 | recombinant PHOSPHO1, absorbance phosphatase assay | 290,000 tested, 1.1% active | Q8TCT1 | inhibition, % at 13.3 µM; in the data active = inhibition above about 60%
pCIP destab: compounds decreasing mouse p/CIP protein stability; F442A p/CIP-EGFP cells, EGFP fluorescence, 16 h; decrease of EGFP signal, % at 10 µM; 290,000 tested, 0.01% active;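 active = EGFP signal decrease of at least 30% at 10 µM or well 3 SD below plate mean, unless failing retest; inactive = the rest, including hits failing retest or dose response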
Mot1-301 SUMO: SUMOylation pathway inhibition by Mot1-301 growth rescue. S. cerevisiae Mot1-301 growth rescue, ATP luminescence, 38.5C; percent above DMSO median, 100 means doubled. growth rescue, % at 18.8 µM. 320,000 tested, 1% active;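 active = every valid replicate shows activation above 250% relative to neutral control wells; inactive = the rest, any valid replicate at or below 250%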
JMJD2C inh: blocks human GASC-1 demethylase activity | 330,000 tested, 0.069% active | AID 2099 | inhibition, % at 2.35 µM | Q9H3R0 | GST-JMJD2C(1-420) H3K9me3 demethylation, DELFIA europium;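 active = more than half of a compound's replicate wells show inhibition beyond 50%, single wells judged on their own value; inconclusive = some, but no more than half, of replicates pass 50% inhibition; inactive = no replicate passes 50% inhibition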;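 note: signal counts dimethyl H3K9 product captured on neutravidin plate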
Target sequence (Q9H3R0 1-420 limits assumed): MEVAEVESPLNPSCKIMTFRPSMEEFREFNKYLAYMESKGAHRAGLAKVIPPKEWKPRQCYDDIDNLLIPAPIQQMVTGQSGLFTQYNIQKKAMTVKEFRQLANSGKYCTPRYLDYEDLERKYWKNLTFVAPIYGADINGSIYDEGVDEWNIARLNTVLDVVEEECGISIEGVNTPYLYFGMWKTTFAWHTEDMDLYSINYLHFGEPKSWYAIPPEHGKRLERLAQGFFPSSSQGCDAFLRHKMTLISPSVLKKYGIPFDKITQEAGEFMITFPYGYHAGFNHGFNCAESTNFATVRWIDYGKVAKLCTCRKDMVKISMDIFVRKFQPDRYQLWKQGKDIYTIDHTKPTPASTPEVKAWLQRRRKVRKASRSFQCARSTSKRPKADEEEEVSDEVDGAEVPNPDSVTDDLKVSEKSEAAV
HDAC3 inhib: inhibitors of human histone deacetylase 3 | 320,000 tested, 0.15% active | O15379 | inhibition, % at 8.3 µM | recombinant HDAC3, fluorogenic peptide/trypsin coupled, fluorescence; in the data active = inhibition above about 26%, passing the limit was not always enough; inconclusive = no clear call, values can overlap the other calls
Large screens that a line does not name were inactive; ! = repeats disagree.

NC(=O)C1CCCN(C(=S)NCc2ccc3c(c2)OCO3)C1 (centres undefined)	none
Cc1ccc(C(=O)CSc2n[nH]c(-c3ccco3)n2)cc1C	none
Cc1ccc(CNC(=O)CN(C)S(=O)(=O)c2ccc3c(c2)n(C)c(=O)c(=O)n3C)cc1	none
O=C(C[C@H]1C/C=C\CC[C@H](Cc2ccc(F)cc2)C(=O)OC[C@@H](Cc2c[nH]c3ccccc23)NC1=O)NCCO	none (no result: PHOSPHO1 inh, pCIP destab)
COc1cc(/C=N\NC(=O)c2ccc(C)nc2)ccc1OC(=O)c1cccc(F)c1	none
CCCOc1ccc(C(=O)NC(=S)Nc2nc3ccccc3s2)cc1	PHOSPHO1 inh 85
CC(C)CNC(=S)NNC(=O)c1ccc2c(c1)OCO2	PHOSPHO1 inh 61.5
COCCCNC(=S)NNC(=S)Nc1ccc(F)cc1F	PHOSPHO1 inh 83
Cc1ccc(Cc2c(C)nc3nc(SCC(=O)NCCCN4CCCCCC4)nn3c2C)cc1	HDAC3 inhib 33 (no result: PvdQ inh)
O=S(=O)(c1ccc2c(c1)OCCO2)C1CCC(S(=O)(=O)c2c(F)cccc2F)CC1 (centres undefined)	HDAC3 inhib 40 (no result: PHOSPHO1 inh, pCIP destab, JMJD2C inh)
CCOc1ccc(NS(=O)(=O)c2csc(C(N)=O)c2)cc1	none
CCOC(=O)C1CCN(S(=O)(=O)CCNC(=O)c2cccc(OC)c2)CC1	none (no result: PHOSPHO1 inh, pCIP destab)
COC(=O)C(Cc1ccccc1)NC(=O)CCC(=O)NC(C)CCc1ccccc1 (centres undefined)	none
O=[N+]([O-])c1ccc(N/N=C/c2ccc[nH]2)cc1	PHOSPHO1 inh 90.4
Cc1[nH]c2ccccc2c1/C=N/Nc1cccc(C(=O)O)c1	PHOSPHO1 inh 61
COc1cccc(/C=C(\C)C(=O)c2c(C)cc(C)[nH]c2=O)c1OC	none
CCS(=O)(=O)c1ccc2oc(Nc3ccc(C(C)C)cc3)nc2c1	PHOSPHO1 inh 82 (no result: Mot1-301 SUMO)
Cn1c(SCC(=O)NCC2CCCO2)ncc(C(=O)Nc2ccccc2)c1=O (centres undefined)	Mot1-301 SUMO 418 (no result: PHOSPHO1 inh, pCIP destab)
CCCc1nn2c(=O)cc(CSCC(=O)Nc3cccc(OC)c3)nc2s1	none
COc1ccc(C2(C)NC(=O)N(CC(=O)Nc3c(C)n(C)n(-c4ccccc4)c3=O)C2=O)cc1 (centres undefined)	none (no result: PHOSPHO1 inh, pCIP destab)
Cc1ccc(-n2c(CNC(=O)c3cccs3)nnc2SCC(=O)NO)cc1	HDAC3 inhib 53
COc1ccc(C2/C(=C(\O)c3ccc4c(c3)OCCO4)C(=O)C(=O)N2CCCN(C)C)cc1 (centres undefined)	none
O=C(CCC1CCCCC1)NNC(=O)c1cnccn1	none
Cc1ccnc(NC(=O)Cc2ccc(F)cc2)n1	none
Cc1ccc(C(=O)NCC(=O)NCCc2ccc(S(N)(=O)=O)cc2)s1	none
COc1ccc(S(=O)(=O)N2CC(C)N(C(=O)N(C)C)C2C)cc1 (centres undefined)	none
O=C(Oc1cccc(NC(=O)c2ccco2)c1)c1cccc(S(=O)(=O)N2CCCC2)c1	JMJD2C inh 52
CC[C@@]12C(=O)N(c3cccc(Cl)c3)C(=O)N1[C@H](c1ccc(Br)cc1)[C@@H]1C(=O)N(C(C)(C)C)C(=O)[C@@H]12	none (no result: PHOSPHO1 inh, pCIP destab)
COc1ccccc1/C=C/C=N/n1c(-c2ccco2)n[nH]c1=S	PHOSPHO1 inh 85.0
Clc1ccc(CNc2nc(CN3CCOCC3)nc3scc(-c4ccccc4)c23)cc1	none
Cn1nnnc1SCc1csc(Nc2ccccc2)n1	PHOSPHO1 inh 95
COc1ccc(S(=O)(=O)Nc2c(C(=O)O)[nH]c3ccc(OC)cc23)cc1	none
COc1ccc(S(=O)(=O)N2CCOCC2)cc1NC(=O)Cn1nnc2ccccc2c1=O	none
Cc1ccc2nc(NC(=O)COC(=O)c3ccccn3)sc2c1	none
O=C(CCc1c[nH]c2ccccc12)NCc1ccc2c(c1)OCO2	PHOSPHO1 inh 61.2
CCCCn1c(SCC(=O)c2cc(OC)ccc2OC)nc2cc(S(N)(=O)=O)ccc21	PHOSPHO1 inh 65
CC[n+]1ccc(C[n+]2ccccc2)c2ccccc21	PHOSPHO1 inh 88, HDAC3 inhib inconclusive
O=C(Cn1cnc2sc3c(c2c1=O)CCCC3)NCC(=O)Nc1ccc(F)cc1F	PHOSPHO1 inh 65
O=C1CCCCCN1CP(=O)(O)CN1CCCCCC1=O	Mot1-301 SUMO 564
CCN1CCN(C(c2ccccc2)c2nnnn2Cc2ccc3c(c2)OCO3)CC1 (centres undefined)	PHOSPHO1 inh 61
O=C(/C=C/c1cccc([N+](=O)[O-])c1)N(c1ccccn1)c1ccccn1	Mot1-301 SUMO active
Cc1nc2sccn2c(=O)c1CCN1CCC(=C(c2ccc(F)cc2)c2ccc(F)cc2)CC1	none
CC[C@@]12C(=O)N(c3cccc(C)c3)C(=O)N1[C@H](c1ccc(OC)cc1)[C@@H]1C(=O)N(C(C)(C)C)C(=O)[C@@H]12	none
CC(C)COc1ccc(CNC(=S)N/N=C/c2ccc([N+](=O)[O-])cc2)cc1	PHOSPHO1 inh 95
CCOC(=O)c1[nH]cnc1C(=O)Nc1cccc(Cl)c1	none
COC(=O)c1[nH]c2ccc(F)cc2c1NS(=O)(=O)c1ccc(OC)cc1	Mot1-301 SUMO 347.7
CCCC1CC(C)(C(=O)CSc2n[nH]c(-c3ccccc3)n2)OC1=O (centres undefined)	PHOSPHO1 inh 60
CCCNC(=O)C1CCC(CNS(=O)(=O)c2cccc3nsnc23)CC1 (centres undefined)	none (no result: Mot1-301 SUMO, HDAC3 inhib)
O=C(Cc1cccs1)NNC(=S)NCc1ccc(Cl)cc1	PHOSPHO1 inh 100.4
O=C(NCc1ccncc1)C1CCN(S(=O)(=O)Cc2ccccc2)CC1	none
CCCn1c(SCC(=O)c2cc(C)c(C)cc2C)n[nH]c1=O	PHOSPHO1 inh 97
Cn1c(-c2ccccc2)n[nH]c1=S	none
O=C(Nc1nc2ccc(SC(F)F)cc2s1)c1ccc(NS(=O)(=O)c2ccc(F)c(F)c2)cc1	Mot1-301 SUMO 622
COc1cccc(OC)c1C(=O)NNS(=O)(=O)c1ccc2ccccc2c1	none
Cc1ccc(S(=O)(=O)NCCC(C)C)cc1[N+](=O)[O-]	PvdQ inh 53
Cc1ccsc1C(=O)OCc1nc2ccccc2c(=O)[nH]1	JMJD2C inh 103
Cn1cc(S(=O)(=O)N2CCCC2)cc1C(=O)Nc1cccc(C(F)(F)F)c1	Mot1-301 SUMO 333
Cn1ccnc1Sc1nc2ccccc2nc1NS(=O)(=O)c1ccccc1	PHOSPHO1 inh 73.4
O=C(O)/C=C/C(=O)NC1CCC(CC2CCC(NC(=O)/C=C/C(=O)O)CC2)CC1 (centres undefined)	none
Cc1cc(C)nc(N(C#N)Cc2ccccc2)n1	PvdQ inh 38
Nc1cc2c(cc1Cl)-c1ccc(Cl)cc1C2=O	none (no result: PHOSPHO1 inh, pCIP destab, Mot1-301 SUMO, JMJD2C inh, HDAC3 inhib)
Cc1cccc(NC(=O)Nc2cc(C)on2)c1	PvdQ inh 38.7
C=CCn1c(Cc2cccs2)nnc1SCC(=O)c1cccc(Br)c1	PHOSPHO1 inh 68
COCc1cc(C)nc(N2CCN(Cc3ccccc3)CC2)c1C#N	PHOSPHO1 inh 78.3

High-throughput results from PubChem BioAssay.
